Inhibition data for 34 compounds are collected here from ChEMBL document CHEMBL1961873, “Compounds: GSK PKIS; Assays: Nanosyn kinase panel” (2012).

Chain of Proto-oncogene tyrosine-protein kinase receptor Ret (Homo sapiens), P07949 [Y791F] (P07949 whole entry Y791F): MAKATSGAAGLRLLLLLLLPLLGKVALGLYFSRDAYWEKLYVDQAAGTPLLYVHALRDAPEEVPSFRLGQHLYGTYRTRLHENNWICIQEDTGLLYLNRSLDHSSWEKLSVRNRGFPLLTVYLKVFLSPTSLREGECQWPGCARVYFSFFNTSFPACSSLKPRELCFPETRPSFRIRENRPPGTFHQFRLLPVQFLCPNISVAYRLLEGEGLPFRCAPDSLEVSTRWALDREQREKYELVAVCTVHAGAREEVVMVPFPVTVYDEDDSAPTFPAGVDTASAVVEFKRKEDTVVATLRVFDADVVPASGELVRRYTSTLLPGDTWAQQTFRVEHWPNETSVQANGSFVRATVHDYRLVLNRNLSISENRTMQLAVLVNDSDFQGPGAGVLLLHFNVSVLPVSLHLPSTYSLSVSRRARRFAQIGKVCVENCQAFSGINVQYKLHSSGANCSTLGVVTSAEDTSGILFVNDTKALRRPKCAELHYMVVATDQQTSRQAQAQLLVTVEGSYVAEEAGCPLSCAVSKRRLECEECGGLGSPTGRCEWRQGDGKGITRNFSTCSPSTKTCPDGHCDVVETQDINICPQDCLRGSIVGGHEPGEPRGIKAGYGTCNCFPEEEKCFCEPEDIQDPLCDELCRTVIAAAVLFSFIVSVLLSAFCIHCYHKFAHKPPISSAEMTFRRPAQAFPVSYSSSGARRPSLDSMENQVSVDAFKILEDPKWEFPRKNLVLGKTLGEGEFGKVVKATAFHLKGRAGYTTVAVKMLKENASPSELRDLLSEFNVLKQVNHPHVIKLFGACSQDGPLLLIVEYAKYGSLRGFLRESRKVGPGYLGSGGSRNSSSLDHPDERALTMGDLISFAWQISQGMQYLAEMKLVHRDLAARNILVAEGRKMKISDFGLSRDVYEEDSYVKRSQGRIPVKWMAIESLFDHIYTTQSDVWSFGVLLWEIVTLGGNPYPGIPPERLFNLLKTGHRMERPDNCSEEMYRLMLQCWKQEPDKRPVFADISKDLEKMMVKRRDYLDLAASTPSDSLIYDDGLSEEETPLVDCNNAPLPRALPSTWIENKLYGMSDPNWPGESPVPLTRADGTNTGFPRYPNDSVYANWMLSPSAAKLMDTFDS

The subject of one assay is Proto-oncogene tyrosine-protein kinase receptor Ret (Homo sapiens), P07949 [Y791F]. The following applies: at 1 µM.
For orientation: inhibition means the relative decrease from the control value, in per cent. Regarding `[O-][S+]1CCN(Cc2ccc(-c3ccc4ncnc(Nc5ccc(OCc6ccccc6)c(Cl)c5)c4c3)o2)CC1`, the inhibition was found to be 5.41%.
As for `C[C@@H](Oc1cc(-n2cnc3ccc(OCC4CCN(C)CC4)cc32)sc1C(N)=O)c1ccccc1C(F)(F)F`, the inhibition came out at 18.4%.
For the compound `O=S(=O)(CCOCc1ccc(-c2ccc3ncnc(Nc4ccc(OCc5cccc(F)c5)c(Cl)c4)c3c2)o1)c1ccccc1`, the inhibition is 7.27%.
The same measure, in the same setting: under `CCn1c(-c2nonc2N)nc2ccc(F)cc21` stands 11.3%; under `CC(C)c1ccc(Nc2nccc(-c3cnn4ncccc34)n2)cc1`, 13.4%; under `CN(c1ccc(NC(=O)Nc2ccc(OC(F)(F)F)cc2)cc1)c1ccnc(Nc2cccc(S(N)(=O)=O)c2)n1`, 92.1%.
The same measure, in the same setting: under `NS(=O)(=O)c1ccc(N/N=C2\C(=O)Nc3ccc(Cl)cc32)cc1` stands 22.3%.
As for `COc1cccc(-n2ncc3c(N/N=C/c4ccc(S(C)(=O)=O)cc4)ncnc32)c1`, the inhibition came to 26.7%.
Regarding `CC(C)c1ccc2c(c1)NC(=O)/C2=N/Nc1ccc(S(N)(=O)=O)cc1`, the inhibition was 30.7%.
In the case of `Cc1cc(Cl)cc2c1NC(=O)C2=NNc1ccc(S(N)(=O)=O)cc1`, the inhibition was found to be 11%.
As for `c1ccc(Cc2nc3ccc(Nc4ncnc5ccccc45)cc3[nH]2)cc1`, the inhibition was found to be 6.8%.
Regarding `N#Cc1c(NC(=O)c2ccccc2F)sc2c1CCCC2`, the inhibition is 1.78%.
The same measure, in the same setting: to `CN(C)c1cc2c(Nc3ccc4c(cnn4Cc4ccccc4)c3)ncnc2cn1` belongs 34.4%.
The same measure, in the same setting: to `Nc1nccc(-c2c(-c3ccc(F)cc3)ncn2CCCN2CCOCC2)n1` belongs 24.9%; to `Cc1ccc(NC(=O)CC2CC2)cc1-c1ccc(C(=O)NCC2CC2)cc1`, 28.8%.
Take `CCn1c(-c2nonc2N)nc2c(C#CC(C)(C)O)nc(OCCNC)cc21`: the inhibition worked out at 28.9%.
Consider `Oc1cccc(-c2nc(-c3ccccc3)[nH]c2-c2ccncc2)c1`, for which the inhibition amounted to 71.2%.
For `Nc1ccc(C#Cc2cncnc2Nc2ccc(OCc3cccc(F)c3)c(Cl)c2)cc1`, the inhibition stood at 4.06%.
Same read-out and setting: to `NS(=O)(=O)c1ccc(NC=C2C(=O)Nc3ccc4ncsc4c32)cc1` belongs 72.4%; to `NS(=O)(=O)c1ccc(-c2cc3ccncc3cc2OCc2ccccc2)cc1`, 8.79%; to `Cc1cc(O)cc(C)c1/C=C/c1cncc(C(=O)N(C)C)c1`, 11.9%.
`c1ccc(Nc2ncc(-c3ccccc3)o2)cc1`: the inhibition turned out to be 11.5%.
As to `COc1cccc(-n2nc(C)c3c(N/N=C(\C)c4ccncc4)ncnc32)c1`, the inhibition turned out to be 5.78%.
Take `NC(=O)c1sc(-n2cnc3ccccc32)cc1OCc1ccccc1Br`: the inhibition is 15.3%.
Still for that read-out and setting: to `CCOc1nccc2c1nc(-c1nonc1N)n2CC` belongs 28.7%; to `CN(C)CCCn1c(-c2nonc2N)nc2cnccc21`, 8.31%.
Same read-out and setting: to `NC(=O)c1cccc(Nc2nccc(Nc3cccc(F)c3)n2)c1` belongs 37.9%.
For the compound `COC(=O)c1ccc2c(c1)C(=Cc1cc(Br)c(O)c(Br)c1)C(=O)N2`, the inhibition turned out to be 21.5%.
The same measure, in the same setting: under `FC(F)(F)c1ccc(-c2nn3ncccc3c2-c2ccnc(Nc3ccc4c(c3)OCCO4)n2)cc1` stands 43.9%; under `COc1cc(/C=N/Nc2ncnc3c2cnn3C(C)C)ccc1O`, 78.1%.
Consider `COC(=O)c1cncc(/C=C/c2c(C)cc(O)cc2C)c1`, for which the inhibition worked out at 15.2%.
Same read-out and setting: under `COc1cc2ncn(-c3cc(OCc4ccccc4S(C)(=O)=O)c(C#N)s3)c2cc1OC` stands 59.1%.
Take `Cc1ccc2c(-c3ccnc(Nc4ccc5c(c4)OCCO5)n3)c(-c3ccc(C(F)(F)F)cc3)nn2n1`: the inhibition came out at 5.72%.
On the same count and under the same terms, under `Cc1ccc(Nc2ccnc(Nc3cccc(C(N)=O)c3)n2)cc1O` stands 88.7%.

The target of a further assay is Macrophage-stimulating protein receptor (Homo sapiens) (UniProt Q04912). The following applies: at 0.1 µM.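 Also: reported values are the mean percent inhibition of RON.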
Chain of Macrophage-stimulating protein receptor (Homo sapiens) (Q04912 25-304 limits assumed): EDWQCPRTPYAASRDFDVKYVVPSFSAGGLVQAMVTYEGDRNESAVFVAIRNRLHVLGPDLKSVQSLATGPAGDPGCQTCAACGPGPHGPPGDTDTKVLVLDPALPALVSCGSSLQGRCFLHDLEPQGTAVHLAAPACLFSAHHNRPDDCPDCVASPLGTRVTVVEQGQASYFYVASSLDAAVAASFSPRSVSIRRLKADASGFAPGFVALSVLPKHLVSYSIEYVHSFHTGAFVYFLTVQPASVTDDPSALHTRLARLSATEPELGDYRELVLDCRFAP
Chain of Macrophage-stimulating protein receptor (Homo sapiens) (Q04912 310-1400 limits assumed): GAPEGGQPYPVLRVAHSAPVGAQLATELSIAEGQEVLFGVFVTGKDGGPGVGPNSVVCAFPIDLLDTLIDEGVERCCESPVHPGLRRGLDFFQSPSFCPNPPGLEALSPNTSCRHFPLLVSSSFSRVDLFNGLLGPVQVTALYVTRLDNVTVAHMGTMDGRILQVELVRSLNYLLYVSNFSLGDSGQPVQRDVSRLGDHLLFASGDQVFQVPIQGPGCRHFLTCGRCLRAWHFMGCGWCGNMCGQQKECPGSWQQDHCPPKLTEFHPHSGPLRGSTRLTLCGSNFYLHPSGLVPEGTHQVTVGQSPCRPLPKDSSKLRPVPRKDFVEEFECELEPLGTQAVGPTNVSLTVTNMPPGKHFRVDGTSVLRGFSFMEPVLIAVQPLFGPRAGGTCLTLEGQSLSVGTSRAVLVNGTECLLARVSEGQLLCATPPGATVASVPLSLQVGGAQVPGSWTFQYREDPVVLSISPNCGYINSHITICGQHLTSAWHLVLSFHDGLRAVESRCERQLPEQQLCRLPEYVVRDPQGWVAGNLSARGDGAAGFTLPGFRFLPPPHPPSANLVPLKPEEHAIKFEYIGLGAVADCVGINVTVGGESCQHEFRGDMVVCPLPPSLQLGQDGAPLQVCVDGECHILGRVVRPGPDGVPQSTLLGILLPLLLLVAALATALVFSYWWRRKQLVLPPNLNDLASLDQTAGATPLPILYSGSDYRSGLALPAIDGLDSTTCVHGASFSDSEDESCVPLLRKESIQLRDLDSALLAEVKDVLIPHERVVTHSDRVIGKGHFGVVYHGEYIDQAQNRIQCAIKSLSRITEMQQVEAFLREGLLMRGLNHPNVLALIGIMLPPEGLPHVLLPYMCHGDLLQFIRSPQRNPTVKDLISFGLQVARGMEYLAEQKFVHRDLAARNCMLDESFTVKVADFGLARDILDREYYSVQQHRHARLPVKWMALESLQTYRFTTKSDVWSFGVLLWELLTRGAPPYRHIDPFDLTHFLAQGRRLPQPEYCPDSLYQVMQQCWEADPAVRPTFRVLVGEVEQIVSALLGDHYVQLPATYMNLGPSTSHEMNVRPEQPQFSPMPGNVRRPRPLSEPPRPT
Regarding `[O-][S+]1CCN(Cc2ccc(-c3ccc4ncnc(Nc5ccc(OCc6ccccc6)c(Cl)c5)c4c3)o2)CC1`, the inhibition is 1.76%.
In the case of `C[C@@H](Oc1cc(-n2cnc3ccc(OCC4CCN(C)CC4)cc32)sc1C(N)=O)c1ccccc1C(F)(F)F`, the inhibition was -0.38%.
Consider `O=S(=O)(CCOCc1ccc(-c2ccc3ncnc(Nc4ccc(OCc5cccc(F)c5)c(Cl)c4)c3c2)o1)c1ccccc1`, for which the inhibition is 3.62%.
Still for that read-out and setting: under `CCn1c(-c2nonc2N)nc2ccc(F)cc21` stands 0.5%.
With `CC(C)c1ccc(Nc2nccc(-c3cnn4ncccc34)n2)cc1`, the inhibition amounted to 1.98%.
The same measure, in the same setting: to `CN(c1ccc(NC(=O)Nc2ccc(OC(F)(F)F)cc2)cc1)c1ccnc(Nc2cccc(S(N)(=O)=O)c2)n1` belongs 54.3%; to `NS(=O)(=O)c1ccc(N/N=C2\C(=O)Nc3ccc(Cl)cc32)cc1`, 3.12%; to `COc1cccc(-n2ncc3c(N/N=C/c4ccc(S(C)(=O)=O)cc4)ncnc32)c1`, 29.4%.
Still for that read-out and setting: to `CC(C)c1ccc2c(c1)NC(=O)/C2=N/Nc1ccc(S(N)(=O)=O)cc1` belongs 1.23%; to `Cc1cc(Cl)cc2c1NC(=O)C2=NNc1ccc(S(N)(=O)=O)cc1`, 0.92%; to `c1ccc(Cc2nc3ccc(Nc4ncnc5ccccc45)cc3[nH]2)cc1`, 4.08%.
As for `N#Cc1c(NC(=O)c2ccccc2F)sc2c1CCCC2`, the inhibition is -0.97%.
As to `CN(C)c1cc2c(Nc3ccc4c(cnn4Cc4ccccc4)c3)ncnc2cn1`, the inhibition amounted to 1.53%.
Consider `Nc1nccc(-c2c(-c3ccc(F)cc3)ncn2CCCN2CCOCC2)n1`, for which the inhibition is -1.76%.
In the case of `Cc1ccc(NC(=O)CC2CC2)cc1-c1ccc(C(=O)NCC2CC2)cc1`, the inhibition was -0.78%.
As to `CCn1c(-c2nonc2N)nc2c(C#CC(C)(C)O)nc(OCCNC)cc21`, the inhibition came out at 6.88%.
Turning to `Oc1cccc(-c2nc(-c3ccccc3)[nH]c2-c2ccncc2)c1`, the inhibition is 1.43%.
For the compound `Nc1ccc(C#Cc2cncnc2Nc2ccc(OCc3cccc(F)c3)c(Cl)c2)cc1`, the inhibition was 7.87%.
Take `NS(=O)(=O)c1ccc(NC=C2C(=O)Nc3ccc4ncsc4c32)cc1`: the inhibition was found to be 10.4%.
As for `NS(=O)(=O)c1ccc(-c2cc3ccncc3cc2OCc2ccccc2)cc1`, the inhibition turned out to be 3.44%.
Consider `Cc1cc(O)cc(C)c1/C=C/c1cncc(C(=O)N(C)C)c1`, for which the inhibition worked out at 4.1%.
On to `c1ccc(Nc2ncc(-c3ccccc3)o2)cc1`, for which the inhibition stood at 8.13%.
Take `COc1cccc(-n2nc(C)c3c(N/N=C(\C)c4ccncc4)ncnc32)c1`: the inhibition is -3.77%.
Take `NC(=O)c1sc(-n2cnc3ccccc32)cc1OCc1ccccc1Br`: the inhibition turned out to be 9.12%.
For the compound `CCOc1nccc2c1nc(-c1nonc1N)n2CC`, the inhibition was found to be 10%.
On the same count and under the same terms, under `CN(C)CCCn1c(-c2nonc2N)nc2cnccc21` stands 1.31%; under `NC(=O)c1cccc(Nc2nccc(Nc3cccc(F)c3)n2)c1`, -6.8%.
`COC(=O)c1ccc2c(c1)C(=Cc1cc(Br)c(O)c(Br)c1)C(=O)N2`: the inhibition was found to be 1.56%.
Consider `FC(F)(F)c1ccc(-c2nn3ncccc3c2-c2ccnc(Nc3ccc4c(c3)OCCO4)n2)cc1`, for which the inhibition worked out at 11.8%.
For the compound `COc1cc(/C=N/Nc2ncnc3c2cnn3C(C)C)ccc1O`, the inhibition was found to be 8.98%.
Still for that read-out and setting: to `COC(=O)c1cncc(/C=C/c2c(C)cc(O)cc2C)c1` belongs -3.36%.
Regarding `COc1cc2ncn(-c3cc(OCc4ccccc4S(C)(=O)=O)c(C#N)s3)c2cc1OC`, the inhibition is -3.29%.
In the case of `Cc1ccc2c(-c3ccnc(Nc4ccc5c(c4)OCCO5)n3)c(-c3ccc(C(F)(F)F)cc3)nn2n1`, the inhibition was -0.07%.
On to `Cc1ccc(Nc2ccnc(Nc3cccc(C(N)=O)c3)n2)cc1O`, for which the inhibition is 0.19%.
